Experimental data reported in PubChem BioAssay.
Active and inactive are the calls of the source.

What was measured:
[1] = small molecules captured by biotinylated probe aFSTL3 – biochemical, small-molecule microarray, fluorescence 635/667, stem cell growth factor project, primary screen (AID 1064); settings: higher = more signal;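 also: measures binding of the biotinylated anti-FSTL3 antibody to printed compounds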
[2] = binders from COS7 lysate, DM2A8 probe, primary screen, torsin A project, cell lysate, small-molecule microarray, fluorescence 635/667 (AID 1065); settings: higher = more signal, COS7 lysate expressing mutant human TOR1A
[3] = small molecules captured by biotinylated probe aFGF2 – biochemical, small-molecule microarray, fluorescence 635/667, stem cell growth factor project, primary screen (AID 1067); settings: higher = more signal;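 also: measures binding of biotinylated aFGF2 protein to printed compounds on slides; z-score merges feature fluorescence and signal-to-noise across triplicate slides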
[4] = small molecules captured by biotinylated probe aFGF10 – biochemical, small-molecule microarray, fluorescence 635/667, stem cell growth factor project, primary screen (AID 1071); settings: higher = more signal;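 also: score merges 667 nm spot intensity and signal to noise from triplicate slides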
[5] = target: Neurogenic locus notch homolog protein 2 (Homo sapiens) (UniProt Q04721); test: small molecules binding Notch2 protein – biochemical, small-molecule microarray, 635 nm fluorescence, stem cell growth factors, primary screen (AID 1073); settings: higher = more signal
Neurogenic locus notch homolog protein 2 (Homo sapiens), sequence (Q04721 whole entry, looked up, canonical isoform): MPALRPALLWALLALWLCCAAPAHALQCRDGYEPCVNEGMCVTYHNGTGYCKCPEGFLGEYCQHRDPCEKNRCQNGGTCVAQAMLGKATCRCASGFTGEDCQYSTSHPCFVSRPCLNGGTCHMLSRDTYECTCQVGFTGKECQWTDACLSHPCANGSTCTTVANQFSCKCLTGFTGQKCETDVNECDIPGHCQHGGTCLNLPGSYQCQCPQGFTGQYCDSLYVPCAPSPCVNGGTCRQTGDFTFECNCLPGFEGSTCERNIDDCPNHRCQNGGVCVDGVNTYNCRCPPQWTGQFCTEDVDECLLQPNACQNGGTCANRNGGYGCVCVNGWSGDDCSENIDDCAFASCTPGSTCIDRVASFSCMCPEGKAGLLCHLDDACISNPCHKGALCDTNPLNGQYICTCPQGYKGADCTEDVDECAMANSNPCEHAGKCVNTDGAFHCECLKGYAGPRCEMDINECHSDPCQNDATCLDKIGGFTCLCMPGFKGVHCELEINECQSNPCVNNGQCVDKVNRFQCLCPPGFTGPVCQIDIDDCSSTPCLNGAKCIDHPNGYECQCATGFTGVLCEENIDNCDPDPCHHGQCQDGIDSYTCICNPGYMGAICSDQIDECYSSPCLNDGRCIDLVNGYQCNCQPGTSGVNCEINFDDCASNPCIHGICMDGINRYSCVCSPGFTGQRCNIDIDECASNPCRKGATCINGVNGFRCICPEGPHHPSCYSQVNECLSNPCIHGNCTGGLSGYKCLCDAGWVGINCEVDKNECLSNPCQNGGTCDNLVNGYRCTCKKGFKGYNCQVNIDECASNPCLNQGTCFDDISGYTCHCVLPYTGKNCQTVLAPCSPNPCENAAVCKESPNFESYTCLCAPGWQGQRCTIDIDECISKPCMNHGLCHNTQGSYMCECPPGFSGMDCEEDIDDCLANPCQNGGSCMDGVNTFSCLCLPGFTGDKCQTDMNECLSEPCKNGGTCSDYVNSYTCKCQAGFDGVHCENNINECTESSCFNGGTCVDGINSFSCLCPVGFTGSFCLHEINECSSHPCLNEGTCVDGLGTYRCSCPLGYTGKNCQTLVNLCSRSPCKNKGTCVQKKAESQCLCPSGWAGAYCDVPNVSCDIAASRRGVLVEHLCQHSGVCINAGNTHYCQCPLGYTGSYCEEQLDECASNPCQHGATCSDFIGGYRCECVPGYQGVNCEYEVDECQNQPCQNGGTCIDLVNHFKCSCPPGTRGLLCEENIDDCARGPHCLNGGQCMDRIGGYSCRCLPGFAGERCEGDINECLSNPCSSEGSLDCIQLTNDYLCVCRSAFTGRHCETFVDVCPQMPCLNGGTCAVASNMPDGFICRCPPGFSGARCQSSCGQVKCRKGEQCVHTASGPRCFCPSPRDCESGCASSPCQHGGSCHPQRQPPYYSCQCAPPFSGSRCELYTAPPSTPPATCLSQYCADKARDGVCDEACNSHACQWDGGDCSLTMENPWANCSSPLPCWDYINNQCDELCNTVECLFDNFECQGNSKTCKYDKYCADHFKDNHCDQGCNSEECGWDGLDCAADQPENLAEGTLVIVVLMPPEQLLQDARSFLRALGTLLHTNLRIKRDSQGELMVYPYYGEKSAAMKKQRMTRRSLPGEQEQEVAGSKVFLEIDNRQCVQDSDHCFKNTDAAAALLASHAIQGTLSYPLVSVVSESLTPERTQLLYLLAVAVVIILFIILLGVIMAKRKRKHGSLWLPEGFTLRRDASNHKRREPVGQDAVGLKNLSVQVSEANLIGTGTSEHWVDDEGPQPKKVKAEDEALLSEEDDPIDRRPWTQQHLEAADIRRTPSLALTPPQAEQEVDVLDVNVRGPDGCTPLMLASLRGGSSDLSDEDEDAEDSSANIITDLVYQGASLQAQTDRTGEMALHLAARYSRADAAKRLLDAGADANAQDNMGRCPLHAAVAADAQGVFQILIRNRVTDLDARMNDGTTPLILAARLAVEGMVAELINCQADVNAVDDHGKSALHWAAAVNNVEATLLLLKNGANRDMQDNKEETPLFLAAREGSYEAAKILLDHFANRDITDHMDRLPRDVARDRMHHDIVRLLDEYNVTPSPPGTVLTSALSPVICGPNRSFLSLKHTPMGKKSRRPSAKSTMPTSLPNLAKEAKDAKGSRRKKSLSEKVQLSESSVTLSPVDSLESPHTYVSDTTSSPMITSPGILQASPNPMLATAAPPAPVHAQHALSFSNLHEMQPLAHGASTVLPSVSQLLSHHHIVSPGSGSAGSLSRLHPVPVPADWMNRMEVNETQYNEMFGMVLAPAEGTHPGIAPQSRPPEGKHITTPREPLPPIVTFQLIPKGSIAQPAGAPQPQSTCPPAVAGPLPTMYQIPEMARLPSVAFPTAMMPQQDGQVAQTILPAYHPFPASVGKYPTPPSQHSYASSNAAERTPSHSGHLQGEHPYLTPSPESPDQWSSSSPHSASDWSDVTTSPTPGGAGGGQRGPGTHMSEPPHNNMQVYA

[6] = target: Pro-neuregulin-1, membrane-bound isoform (Homo sapiens) (UniProt Q02297); test: small molecules binding neuregulin-1 protein – biochemical, small-molecule microarray, fluorescence 635/667, psychiatric disease protein project, primary screen (AID 1075); settings: NRG1 binding, 635 nm fluorescence, higher = more signal;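 also: score combines 667 nm spot fluorescence with signal to noise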
Pro-neuregulin-1, membrane-bound isoform (Homo sapiens), sequence (Q02297 whole entry, looked up, the tested form may be a part, canonical isoform): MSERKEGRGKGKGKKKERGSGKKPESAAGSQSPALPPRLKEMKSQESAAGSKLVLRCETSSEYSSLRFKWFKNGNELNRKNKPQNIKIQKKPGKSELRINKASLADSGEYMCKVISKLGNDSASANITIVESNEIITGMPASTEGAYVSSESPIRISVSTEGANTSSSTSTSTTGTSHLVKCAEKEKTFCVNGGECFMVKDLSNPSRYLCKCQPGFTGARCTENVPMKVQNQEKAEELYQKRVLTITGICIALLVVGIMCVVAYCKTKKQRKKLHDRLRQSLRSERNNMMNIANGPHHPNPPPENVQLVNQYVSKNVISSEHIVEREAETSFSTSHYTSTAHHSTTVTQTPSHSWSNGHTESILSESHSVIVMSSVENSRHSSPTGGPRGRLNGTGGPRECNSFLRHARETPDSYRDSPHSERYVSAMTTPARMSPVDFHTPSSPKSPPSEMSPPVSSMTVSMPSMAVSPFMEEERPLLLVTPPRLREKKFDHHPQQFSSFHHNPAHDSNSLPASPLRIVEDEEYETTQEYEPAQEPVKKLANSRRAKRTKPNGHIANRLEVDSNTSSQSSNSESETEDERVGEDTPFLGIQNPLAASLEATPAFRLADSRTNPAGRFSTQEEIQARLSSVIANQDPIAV

[7] = tested on: Neuregulin-1 EGF-like domain; test: small molecules binding NRG1 EGF domain – biochemical, small-molecule microarray, 635 nm fluorescence, primary screen (AID 1081); settings: higher = more signal;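 also: binding of the protein to compounds printed on small-molecule microarray slides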
[8] = FRG1 expression reporter modulators in myotubes – cell-based, C2C12 myotubes, firefly/Renilla luciferase, luminescence, FRG1 inhibition for FSHD, primary screen (AID 1084); settings: FRG1 promoter luciferase, higher = more signal, called active from +8 up or from −8 down
[9] = small molecules captured by biotinylated probe aFST – biochemical, small-molecule microarray, fluorescence 635/667, stem cell growth factor project, primary screen (AID 1086); settings: higher = more signal;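 also: score merges 667 nm fluorescence with signal-to-noise of each printed compound spot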
[10] = binders of probe aHhip on microarray, primary screen, stem cell growth factor project, biochemical, small-molecule microarray, fluorescence 635/667 (AID 1087); settings: higher = more signal;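 also: score merges spot fluorescence at 667nm with spot signal to noise ratio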

SMILES	composite z-score [1]	composite z-score [2]	composite z-score [3]	composite z-score [4]	composite z-score [5]	composite z-score [6]	composite z-score [7]	z-score [8]	composite z-score [9]	composite z-score [10]
COc1ccc([C@H]2C[C@H]3C(I)=C[C@@H]2C(=O)[C@]32CO2)cc1	-0.434	0.241	-0.12	0.17	0.0021	-0.645	-0.571	2.29 (inactive)	0.169	-0.0237
O=C1NC(=O)C2C1C=CC(C(O)c1ccc(I)cc1)N2Nc1ccc(Cl)cc1Cl (stereo not given)	0.256	-0.396	-0.0085	0.29	1.43	1.49	0.991	-0.526 (inactive)	0.794	-0.321
[N-]=[N+]=Nc1ccccc1C[C@]1(C(=O)NCc2ccccc2)N=C(c2ccc(OCCCO)cc2)O[C@H]1c1ccccc1N=[N+]=[N-]	-0.0447	0.288	0.189	0.218	1.49	1.6	1.06	-0.899 (inactive)	0.726	-0.0672
COCC(=C=CC[C@H](O)c1cccc(OCCO)c1)C[C@H](O)c1cc(Cl)cc(Cl)c1O	-0.173	0.0375	-0.045	0.502	0.524	0.79	1.38	-0.578 (inactive)	0.181	-0.281
OCC1C=C(/C=C/c2ccccc2)CN1Cc1ccccc1Br (stereo not given)	-0.337	0.422	0.0619	0.979	1.42	0.808	0.331	-1.8 (inactive)	0.379	-0.136
CC(C)[Si](C#C[Si](C(C)C)(C(C)C)C(C)C)(O[C@H](C)c1cn(Cc2ccccc2)nn1)C(C)C	-0.169	0.209	-0.106	0.422	0.795	0.566	0.938	-1.66 (inactive)	0.372	-0.337
COC(=O)[C@]1(CCC(=O)OC(C)(C)C)N=C(c2ccc(OCCCO)cc2)O[C@@H]1c1ccccc1	1.11	-0.522	0.0679	-0.87	-0.668	0.791	1.14	-2.62 (inactive)	-0.159	-0.233
COc1ccc([Si](C)(C)[C@H]2[C@H](CC(=O)N3CCC[C@H]3CO)O[C@@]3(C(=O)N(Cc4cccc(N5CCOC5=O)c4)c4ccccc43)[C@@H]2C)cc1	-0.308	0.358	-0.042	0.141	0.143	0.662	0.876	-3.92 (inactive)	0.548	-0.169
C=CCN1C(=O)[C@]2(Cc3ccccc3)N=C(c3ccc(OCCCO)cc3)O[C@@H]2c2ccccc21	-0.0832	0.481	-0.0119	-0.0215	1.35	1.55	1.41	-1.05 (inactive)	0.395	-0.0994
CCOC(=O)[C@H]1C/C=C/C[C@H](C(=O)OCC)C(=O)O[C@H]2[C@@H](OC)O[C@H](CO)[C@@H](OC(=O)c3ccc(Br)cc3)[C@@H]2OC1=O	0.0086	0.014	-0.0459	-0.0304	-0.0686	0.132	0.517	-0.0847 (inactive)	-0.0976	0.0566
O=C(CS)NCCCCCNC(=O)[C@H]1C[C@H]2C(=O)NCC(=O)N2[C@H]1c1ccc(O)cc1	0.205	0.354	-0.159	-0.583	-1.4	-0.83	-0.0307	1.41 (inactive)	-0.753	-0.204
O=C1C2C=CC(C(O)COCc3ccccc3)N(Nc3ccc([N+](=O)[O-])cc3)C2C(=O)N1c1ccccc1 (stereo not given)	0.0903	-0.58	-0.0004	1.14	1.57	0.661	1.32	0.123 (inactive)	1.44	-0.145
CN(C)CCCCNC(=O)[C@@H]1C[C@@H]2C(=O)N[C@@H](CCCCN)C(=O)N2[C@@H]1c1ccc(O)cc1	0.597	0.034	-0.145	-0.146	0.471	0.707	1.13	-0.778 (inactive)	0.214	0.151
CCC(CC)C(O)C1C=CC2C(=O)N(c3ccccc3)C(=O)C2N1Nc1ccccc1 (stereo not given)	0.525	0.814	0.21	0.974	1.62	1.94	1.27	-1.31 (inactive)	1.42	-0.216
CC(C)=CCCC(C)=CC(O)C1C=CC2C(=O)N(c3ccccc3)C(=O)C2N1Nc1ccc(C(C)C)cc1 (stereo not given)	-0.345	-0.687	0.0218	0.249	1.21	1.63	1.06	0.821 (inactive)	1.07	-0.13
Cc1c(NC(=O)/C(C#N)=C/c2cccc([N+](=O)[O-])c2)c(=O)n(-c2ccccc2)n1C	-0.365	0.322	-0.112	0.0969	1.01	1.41	1.05	0.807 (inactive)	-0.0089	-0.0994
C=CCC(OC(C)=O)[C@@H]1[C@@H](N(Cc2cc3ccccc3o2)C(=O)Cc2ccc(OC)cc2)c2cc(OCCCO)ccc2N1C(=O)c1ccc2ccccc2c1 (stereo not given in full)	0.0894	0.196	-0.062	0.0575	-0.709	-0.336	-0.0601	-0.194 (inactive)	-0.005	0.0505
COc1ccccc1CN1C(=O)c2ccccc2[C@@H](C(=O)NCc2ccccc2)[C@@H]1c1ccc(CO)cc1	-0.232	0.939	-0.171	-0.298	0.0668	1.1	1.26	-2.9 (inactive)	0.635	-0.34
CC1CC/C=C\[C@H]2OC34C=CCN(Cn5nnc6ccccc65)C(=O)[C@H]3N(CCCCCO)C(=O)[C@@H]4C2C(=O)O1 (stereo not given in full)	-0.05	-0.67	-0.148	-0.499	-1.38	-0.917	-0.417	-0.373 (inactive)	-0.815	-0.251
COc1cc2c(cc1OC)CN(C(=O)[C@H]1[C@@H]3C(=O)O[C@@H](c4ccccc4)[C@@H](c4ccccc4)N3[C@@H](c3ccccc3OCCO)[C@]13C(=O)Nc1ccc(C#CCCO)cc13)CC2	-0.39	0.282	0.0094	0.339	0.775	1.27	1.07	-2.07 (inactive)	0.369	-0.0994
COc1cc2c(cc1O)C(c1cccs1)N(Cc1cccc(OC(F)(F)F)c1)CC2 (stereo not given)	0.0011	0.61	-0.114	-0.0012	0.192	1.39	0.774	-0.79 (inactive)	-0.146	-0.164
COC(=O)[C@@]1(Cc2ccc(F)cc2)[C@H]2c3cc(C(=O)N(C)C)n(Cc4cc(C)n(C)n4)c3C[C@H]2CN1C(=O)c1ccccc1	0.274	0.85	-0.19	0.515	1.61	1.66	1.29	0.0894 (inactive)	0.967	0.0139
CCN(CC)c1ccc(N2CC=CC34O[C@@H]5/C=C\CCC(C)OC(=O)C5[C@H]3C(=O)N(CCCCCO)[C@@H]4C2=O)cc1 (stereo not given in full)	-0.129	-0.474	-0.103	-0.497	-1.45	-0.551	-0.506	0.376 (inactive)	-0.284	-0.37
CC1CC/C=C\[C@H]2OC34C=CCN(Cc5ccccc5)C(=O)[C@H]3N(C(C)CO)C(=O)[C@@H]4C2C(=O)O1 (stereo not given in full)	-0.504	-0.33	-0.138	0.0852	-0.257	-0.771	1.44	0.251 (inactive)	-0.021	-0.0672
COC(=O)C[C@H]1O[C@@H](CCc2ccccc2)[C@@H](C)[C@@H]1[Si](C)(C)c1ccc(OC)cc1	-0.136	-0.724	-0.17	-0.318	-0.514	-0.553	-0.743	-0.149 (inactive)	-0.165	-0.137
O=C1C2C=CC(C(O)c3c(F)cccc3Cl)N(Nc3ccccc3F)C2C(=O)N1c1ccccc1 (stereo not given)	0.472	0.374	0.11	0.574	1.65	1.37	1.15	-3.2 (inactive)	1.04	0.113
